# Where “and” joins values, the source holds several entries; their conditions need not be identical. Identical values can stand only once. Inconclusive results are not listed. For some assays here: Results with a measured potency or affinity are listed apart. Calls of active or inactive are those of the source.
# How the values were obtained:
# [1] = Ebola virus entry assay, green fluorescence channel
# [2] = Ebola virus entry assay, green channel fluorescence
# [3] = Ebola virus entry assay, reporter ratio channel; AC50: Channel type: primary unless noted; outcome: Channel type: primary unless noted
# [4] = Ebola virus entry assay, blue channel (ratio component)
# [5] = molecular target: Hexokinase-4 (Homo sapiens) + Glucokinase regulatory protein (Homo sapiens) (UniProt P35557+Q14397); test: qHTS assay for inhibitors of recombinant human GCK-GKRP interaction: HTRF assay (AID 743207; active means well fitted curve in the direction sought with a large enough effect;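 further: 0% = DMSO with GCK present and -100% = DMSO wells lacking GCK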); conditions: recombinant GCK-GKRP HTRF binding, 60 min; series mostly up to 57.5 µM
# Hexokinase-4 (Homo sapiens) + Glucokinase regulatory protein (Homo sapiens), sequence (P35557 whole entry, looked up): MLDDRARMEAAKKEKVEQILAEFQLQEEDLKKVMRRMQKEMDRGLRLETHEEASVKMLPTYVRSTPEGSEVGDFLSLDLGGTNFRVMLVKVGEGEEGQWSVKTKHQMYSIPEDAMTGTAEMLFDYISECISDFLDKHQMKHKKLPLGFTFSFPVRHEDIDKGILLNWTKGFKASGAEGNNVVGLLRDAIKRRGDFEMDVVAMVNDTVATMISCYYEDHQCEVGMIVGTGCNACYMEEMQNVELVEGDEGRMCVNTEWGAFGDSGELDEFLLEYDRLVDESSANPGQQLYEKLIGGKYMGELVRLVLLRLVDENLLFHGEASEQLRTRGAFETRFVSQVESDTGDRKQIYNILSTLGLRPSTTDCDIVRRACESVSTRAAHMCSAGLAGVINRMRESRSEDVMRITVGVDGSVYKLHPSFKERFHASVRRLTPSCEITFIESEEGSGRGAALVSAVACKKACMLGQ
# Hexokinase-4 (Homo sapiens) + Glucokinase regulatory protein (Homo sapiens), sequence (Q14397 whole entry, looked up): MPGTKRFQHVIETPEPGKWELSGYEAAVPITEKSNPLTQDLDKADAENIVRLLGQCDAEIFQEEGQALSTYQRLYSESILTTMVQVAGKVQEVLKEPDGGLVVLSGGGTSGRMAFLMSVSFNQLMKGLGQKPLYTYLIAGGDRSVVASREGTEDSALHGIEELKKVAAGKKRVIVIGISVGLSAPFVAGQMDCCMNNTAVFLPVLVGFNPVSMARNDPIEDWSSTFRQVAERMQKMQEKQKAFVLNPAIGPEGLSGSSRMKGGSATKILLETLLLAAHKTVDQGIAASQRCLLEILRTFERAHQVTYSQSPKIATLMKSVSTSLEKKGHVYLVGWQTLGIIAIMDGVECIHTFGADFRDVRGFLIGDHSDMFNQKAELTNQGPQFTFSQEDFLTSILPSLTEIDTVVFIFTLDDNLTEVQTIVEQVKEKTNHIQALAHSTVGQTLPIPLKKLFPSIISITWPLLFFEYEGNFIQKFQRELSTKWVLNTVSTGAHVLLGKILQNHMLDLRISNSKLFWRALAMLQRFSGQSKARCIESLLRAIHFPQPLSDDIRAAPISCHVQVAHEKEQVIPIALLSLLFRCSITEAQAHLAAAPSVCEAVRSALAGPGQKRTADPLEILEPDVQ
# Procedure, shortened: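 HTRF read-out (ex 320 nm; 615/665 nm emission) after 60 min RT equilibration of 5 nM GST-GCK, 5 nM FLAG-GKRP, 2 uM S6P, compound and anti-FLAG/anti-GST detection antibodies; signal normalized between DMSO wells with and without GCK.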
# [6] = qHTS Assay for Identifying Gametocytocidal Compounds (AID 743244; active means well fitted curve in the direction sought with a large enough effect;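 further: on the % scale 0 is the no-effect control and ±100 the full control effect; actives lower the fluorescent signal which means gametocytes are killed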); conditions: P. falciparum 3D7 stage III-V gametocytes, alamarBlue, 72 h; max response: stronger effect = lower value
# Procedure, shortened: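 3D7 gametocytes, stages III–V, 20,000/well; cpd 72 h, 37 °C/5% CO2; + alamarBlue 24 h; fluor. Ex 525/Em 598.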
# [7] = Ebola virus entry assay, blue channel fluorescence
# [8] = Ebola virus entry assay, green fluorescence channel; remark: listed apart in the source
# [9] = Ebola virus entry assay, ratio channel readout
# [10] = Ebola virus entry assay, blue channel fluorescence; remark: listed apart in the source
# [11] = Ebola virus entry assay, ratio channel
# [12] = Ebola virus entry assay, blue channel fluorescence; remark: listed apart in the source
# [13] = Ebola virus entry reporter assay, green channel fluorescence
# [14] = Ebola virus entry cell assay, ratio channel
# [15] = qHTS profiling of the MIPE4 collection as inhibitors of Plasmodium falciparum (3D7) proliferation (AID 743344);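 further: scaled between DMSO vehicle wells and 0.29 µM artemisinin as full inhibition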; conditions: P. falciparum 3D7 in erythrocytes, SYBR Green DNA fluorescence, 72 h; at 28.5 µM (top of the series) unless noted
# Procedure, shortened: (§1)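 Parasite DNA was quantified by SYBR Green I fluorescence (ex 485, em 535 nm) after overnight lysis in saponin/Triton buffer at room temperature. Cultures at 0.3% parasitemia and 2.5% hematocrit were first exposed to compound for 72 h at 37 C; signals were normalised to artemisinin (0.29 uM) and vehicle wells.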
# [16] = qHTS profiling of the MIPE4 collection as inhibitors of Plasmodium falciparum (HB3) proliferation (AID 743347);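 further: plate controls were DMSO vehicle wells for no effect and artemisinin wells for full effect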; conditions: P. falciparum HB3 in erythrocytes, SYBR Green DNA, 72 h; at 28.5 µM (top of the series) unless noted
# Procedure, shortened: as §1
# Wherever efficacy is given: 0% is about no effect.
smiles,measurement,setting,value
CCCc1c2oc(C(=O)O)cc(=O)c2cc2c(=O)cc(C(=O)O)n(CC)c12,efficacy,[1],16% (inactive)
same,outcome,[2],inactive
same,outcome,[3],inactive
same,outcome,[4],inactive
CC(C)[N+](C)(C)CC(O)COc1cccc2ccccc12 (stereo unspecified),efficacy,[1],-28.5% (inactive)
same,outcome,[2],inactive
same,outcome,[3],inactive
same,outcome,[4],inactive
CC(=O)C1CCOC1=O (stereo unspecified),efficacy,[1],6.81% (inactive)
same,outcome,[2],inactive
same,outcome,[3],inactive
same,outcome,[4],inactive
CC(=O)N(c1onc(C)c1C)S(=O)(=O)c1ccc(N)cc1,efficacy,[1],-8.94% (inactive)
same,outcome,[2],inactive
same,outcome,[3],inactive
same,outcome,[4],inactive
Nc1ccc(C(=O)Nc2ccccc2N)cc1,efficacy,[1],-27% (inactive)
same,outcome,[2],inactive
same,outcome,[3],inactive
same,outcome,[4],inactive
COc1ccc(-c2cc(=O)c3c(O)cc(O[C@@H]4O[C@H](CO[C@@H]5O[C@@H](C)[C@H](O)[C@@H](O)[C@H]5O)[C@@H](O)[C@H](O)[C@H]4O)cc3o2)cc1O,efficacy,[1],-6.57% (inactive)
same,outcome,[2],inactive
same,outcome,[3],inactive
same,outcome,[4],inactive
CC(C)(Oc1ccc(Cl)cc1)C(=O)OCCCOC(=O)C(C)(C)Oc1ccc(Cl)cc1,efficacy,[1],-14% (inactive)
same,outcome,[2],inactive
same,outcome,[3],inactive
same,outcome,[4],inactive
COc1ccc2[nH]cc(CCNC(C)=O)c2c1,efficacy,[1],-12.3% (inactive)
same,outcome,[2],inactive
same,outcome,[3],inactive
same,outcome,[4],inactive
COc1ccc(C(=O)CC(=O)c2ccc(C(C)(C)C)cc2)cc1,efficacy,[1],-14.9% (inactive)
same,outcome,[2],inactive
same,outcome,[3],inactive
same,outcome,[4],inactive
CCCc1nn(C)c2c(=O)[nH]c(-c3cc(S(=O)(=O)N4CCN(C)CC4)ccc3OCC)nc12,efficacy,[1],14.7% (inactive)
same,outcome,[2],inactive
same,outcome,[3],inactive
same,outcome,[4],inactive
CC(C)COC(=O)c1ccc(N)cc1,efficacy,[1],8.42% (inactive)
same,outcome,[2],inactive
same,outcome,[3],inactive
same,outcome,[4],inactive
COc1cc(O)cc(O)c1,efficacy,[1],16.6% (inactive)
same,outcome,[2],inactive
same,outcome,[3],inactive
same,outcome,[4],inactive
Cn1cc(S(C)=O)c(=O)c2ccc(F)cc21 (stereo unspecified),efficacy,[1],-15.1% (inactive)
same,outcome,[2],inactive
same,outcome,[3],inactive
same,outcome,[4],inactive
O=C(CCCl)NCCc1ccccc1,efficacy,[1],-10.7% (inactive)
same,outcome,[2],inactive
same,outcome,[3],inactive
same,outcome,[4],inactive
O=C(Cn1ccnc1[N+](=O)[O-])NCc1ccccc1,efficacy,[1],-10.1% (inactive)
same,outcome,[2],inactive
same,outcome,[3],inactive
same,outcome,[4],inactive
CC(=O)Nc1ccc(/C=N/NC(N)=S)cc1,efficacy,[1],33.2% (inactive)
same,outcome,[2],inactive
same,outcome,[3],inactive
same,outcome,[4],inactive
CN1N=C(C(N)=O)CCC1=O,efficacy,[1],-14% (inactive)
same,outcome,[2],inactive
same,outcome,[3],inactive
same,outcome,[4],inactive
CCn1cc(C(=O)O)c(=O)c2cnc(N3CCNCC3)nc21,efficacy,[1],-36.7% (inactive)
same,outcome,[2],inactive
same,outcome,[3],inactive
same,outcome,[4],inactive
NS(=O)(=O)c1ccc(C(=O)O)cc1,efficacy,[1],11% (inactive)
same,outcome,[2],inactive
same,outcome,[3],inactive
same,outcome,[4],inactive
Cc1onc(-c2ccccc2)c1-c1ccc(S(N)(=O)=O)cc1,efficacy,[1],21% (inactive)
same,outcome,[2],inactive
same,outcome,[3],inactive
same,outcome,[4],inactive
Nc1ccc(/C=C/c2ccc(N)cc2S(=O)(=O)O)c(S(=O)(=O)O)c1,efficacy,[1],21.3% (inactive)
same,outcome,[2],inactive
same,outcome,[3],inactive
same,outcome,[4],inactive
NC(=O)NC1N=C([O][Al])NC1=O (stereo unspecified),efficacy,[1],12.9% (inactive)
same,outcome,[2],inactive
same,outcome,[3],inactive
same,outcome,[4],inactive
CC1(C)O[C@@H]2C[C@H]3[C@@H]4CCC5=CC(=O)C=C[C@]5(C)[C@@]4(F)[C@@H](O)C[C@]3(C)[C@]2(C(=O)CO)O1,efficacy,[1],24.4% (inactive)
same,outcome,[2],inactive
same,outcome,[3],inactive
same,outcome,[4],inactive
NC(N)=NCCN1CCCCCCC1,efficacy,[1],-19.4% (inactive)
same,outcome,[2],inactive
same,outcome,[3],inactive
same,outcome,[4],inactive
CN1CCN(N)CC1,efficacy,[1],16.4% (inactive)
same,outcome,[2],inactive
same,outcome,[3],inactive
same,outcome,[4],inactive
Nc1ncnc2c1ncn2Cc1c(F)cccc1Cl,efficacy,[1],-22.1% (inactive)
same,outcome,[2],inactive
same,outcome,[3],inactive
same,outcome,[4],inactive
Cn1c([N+](=O)[O-])cnc1COC(N)=O,efficacy,[1],19.4% (inactive)
same,outcome,[2],inactive
same,outcome,[3],inactive
same,outcome,[4],inactive
C[C@@H]1O[C@@H](OC[C@H]2O[C@@H](Oc3c(-c4ccc(O)c(O)c4)oc4cc(O)cc(O)c4c3=O)[C@H](O)[C@@H](O)[C@@H]2O)[C@H](O)[C@H](O)[C@H]1O,efficacy,[1],21.1% (inactive)
same,outcome,[2],inactive
same,outcome,[3],inactive
same,outcome,[4],inactive
Cn1c(=O)c2[nH]c(Br)nc2n(C)c1=O,efficacy,[1],-24.3% (inactive)
same,outcome,[2],inactive
same,outcome,[3],inactive
same,outcome,[4],inactive
CCCNC(C)C(=O)Nc1c(C)csc1C(=O)OC (stereo unspecified),efficacy,[1],13% (inactive)
same,outcome,[2],inactive
same,outcome,[3],inactive
same,outcome,[4],inactive
N#CSCC(=O)O,efficacy,[1],-33.9% (inactive)
same,outcome,[2],inactive
same,outcome,[3],inactive
same,outcome,[4],inactive
NC(=O)NC1NC(=O)NC1=O (stereo unspecified),efficacy,[1],-19.2% (inactive)
same,outcome,[2],inactive
same,outcome,[3],inactive
same,outcome,[4],inactive
COc1ccc(/C=N/NC(=O)c2ccncc2)cc1OC,efficacy,[1],14.8% (inactive)
same,outcome,[2],inactive
same,outcome,[3],inactive
same,outcome,[4],inactive
O=C(c1ccccc1)c1ccccc1,efficacy,[1],10.2% (inactive)
same,outcome,[2],inactive
same,outcome,[3],inactive
same,outcome,[4],inactive
C=C(C)[C@H]1CN[C@H](C(=O)O)[C@H]1CC(=O)O,outcome,[5],inactive
same,max response,[6],5.55% (inactive) and 38.6% (inactive)
same,efficacy,[1],-11.7% (inactive)
same,outcome,[2],inactive
same,outcome,[3],inactive
same,outcome,[4],inactive
Cc1ccc(C(=O)C(=O)O)cc1C,efficacy,[1],-11.1% (inactive)
same,outcome,[2],inactive
same,outcome,[3],inactive
same,outcome,[4],inactive
O=C(O)c1ccccc1S,max response,[6],58.9% (inactive)
same,efficacy,[1],16.8% (inactive)
same,outcome,[2],inactive
same,outcome,[3],inactive
same,outcome,[4],inactive
COc1c(N2C[C@@H]3CCCN[C@@H]3C2)c(F)cc2c(=O)c(C(=O)O)cn(C3CC3)c12,outcome,[7],inactive
same,outcome,[8],inactive
same,outcome,[9],inactive
same,outcome,[10],inactive
same,outcome,[11],inactive
same,outcome,[2],inactive
same,outcome,[12],inactive
same,outcome,[3],inactive
same,outcome,[4],inactive
same,outcome,[13],inactive
same,outcome,[14],inactive
O=[N+]([O-])O[C@H]1CO[C@H]2[C@@H]1OC[C@H]2O[N+](=O)[O-],max response,[6],30.8% (inactive)
same,efficacy,[1],-25.2% (inactive)
same,outcome,[2],inactive
same,outcome,[3],inactive
same,outcome,[4],inactive
CCN(CC)CCOC(=O)c1ccc(N)cc1,efficacy,[1],-27.3% (inactive)
same,outcome,[3],inactive
same,outcome,[4],inactive
Cn1c(=O)c2[nH]cnc2n(C)c1=O,"parasite growth, % of DMSO control",[15],85.4%
same,"growth, % of control",[16],96.9%
same,efficacy,[1],-18.7% (inactive)
same,outcome,[2],inactive
same,outcome,[3],inactive
same,outcome,[4],inactive

# — PubChem BioAssay (NCATS)
